Each structure is given as a SMILES string. Out of some 69,000 compounds screened, about 8,600 (12%) showed an effect of 50% or more. The sample holds strong results, similar compounds and a random draw of the others, so the mix is not that of the screen.

This assay relates to Plasmodium berghei. Briefly: Screen against P. berghei liver stage (PbLuc), transformed with Luciferase, at 10uM. The class given is functional, HepG2. Particulars: tested at 10 uM.
Take `Cc1ccc(CN2C[C@@H]3C[C@H](C(=O)NCc4cccnc4)[C@H](C2)O3)o1`: the INHIBITION is recorded as 39.3%.
The value for `O=C(CC1=CSC2=NCCCN12)N1CCCCCC1c1ccco1` (stereo unspecified) was -4.01%; that for `O=C(NCC1CCN(CCc2ccccc2)C1)NCC1(O)CCC1` (stereo unspecified) was 53.8%; that for `CC(C)c1cc(C(=O)N2CCN(c3ccncc3)CC2)n(C)n1` was -106%.
The value for `CCN(CC1CC1)C(=O)NCc1nnc2n1CCC2` was 45.3%.
For `Cc1cccc(Nc2noc3c2CN(C(=O)c2ccn(C)n2)CC3)c1C`, the INHIBITION is given as -14.225%.
In the case of `CN(C(=O)Cc1ccccc1Cl)C1CCN(c2ccccn2)CC1` it was 60.5%; in that of `Cc1nn(C)c(C)c1CNCc1ccc(N2CCOCC2)nc1`, 32.8%.
In the case of `Cc1cc(C(=O)NCCN2CCN(S(C)(=O)=O)CC2)no1` it was 10.3%; in that of `CC(C)c1nc(CCn2cncn2)n(-c2ccc3c(c2)OCCO3)n1`, 3.96%; in that of `O=C(NCCc1cccs1)[C@]12COC[C@H]1CN(Cc1ccncc1)C2`, 54.8%.
In the case of `Cc1nnc(C(C)N(C)Cc2c(C)nn(-c3ccccc3C)c2C)o1` (stereo unspecified) it was 59.2%; in that of `CN(C)C(=O)NCc1nnn2c1CN(CC1CCOCC1)CCC2`, -51%; in that of `Cn1c(C2CCCN2C(=O)c2cn(CCN)nn2)nc2ccccc21` (stereo unspecified), 28%.
Consider `NC(=O)c1cc(C2CCCN(CCOc3ccc(F)cc3)C2)n[nH]1` (stereo unspecified), for which the INHIBITION is given as 27.25%.
For the compound `COc1cccc(CN2C[C@@H]3COC[C@]3(CN3CCOCC3)C2)c1`, the INHIBITION was 29.9%.
The value for `Nc1ncnc2nc(C3CCN(C(=O)Cc4ccc(F)cc4)C3)ccc12` (stereo unspecified) was -19.9%; that for `Cc1nc(NC2CCCCC2)cc(C2CCCNC2)n1` (stereo unspecified) was 28.3%; that for `Cc1nc(N2CCCC2)nc2c1CCN(C(=O)c1ccoc1C)CC2` was 3.17%.
The value for `CC(C)[C@H]1CN(Cc2ccccn2)C[C@@H]1NC(=O)CCS(C)(=O)=O` was 28.2%.
The value for `COc1ccc(C)cc1CC(=O)NS(=O)(=O)c1ccc(C(N)=O)cc1` was -2.19%; that for `O=C(Cc1csc(-c2ccccc2F)n1)NCc1cccc(C(=O)O)c1` was 0.29%.
With `Cc1cc(C(=O)N[C@H]2Cc3ccccc3[C@@H]2N)c(=O)[nH]c1C`, the INHIBITION was found to be 21.5%.
The value for `CC(=O)N1CCC1c1cc(N2CC(O)C2)nc(C)n1` (stereo unspecified) was 3.8%.
In the case of `CCOc1ccc2nc(CN3CCOC(CN)C3)ccc2c1` (stereo unspecified), the INHIBITION was 24.8%.
The value for `CC(=O)N1CCC(NC(=O)c2ccc3c(c2O)OC(C)(C)C3)CC1` was 48.2%.
In the case of `CCCc1[nH]n(C)c(=N)c1-c1ccc2c(c1)OCO2` it was 27.6%.
As to `COc1ccc(C2=NOC(C#N)C2)cc1` (stereo unspecified), the INHIBITION was 15.9%.
For the compound `CC(Cn1cccn1)NCc1csc(COc2ccc(F)cc2)n1` (stereo unspecified), the INHIBITION is 33.7%.
The value for `CCC(CNC(=O)CCn1cncn1)N1CCc2ccccc2C1` (stereo unspecified) was -19.5%.
In the case of `Cc1cc(N2CCCC2c2cnccn2)ncn1` (stereo unspecified) it was 11.4%; in that of `CC(=O)N1CCC(Cc2nccnc2-c2ccnn2C)CC1`, 4.41%; in that of `CCOC(=O)c1sc(NC(=O)c2cc(=O)c(OC)c[nH]2)nc1C`, 8.12%.
In the case of `CNC(=O)c1cccc(CNC(C)c2cc(Cl)ccc2OC)c1` (stereo unspecified) it was 18.9%.
Turning to `CCc1nnc(CN2CCN(C(C)=O)CC2)o1`, the INHIBITION is listed as 9.65%.
Consider `O=C1CC(c2ccccc2)c2cnn(C3CCCC3)c2N1` (stereo unspecified), for which the INHIBITION is on record as 68%.
Consider `CC(=O)N1Cc2ccccc2OC2(CCN(C(=O)C3CC3)CC2)C1`, for which the INHIBITION was determined as 37.8%.
The value for `CCOC(=O)C1CCN(C(=O)c2cc(OCC)c3ccoc3c2)CC1` was -13.9%; that for `Cc1ccc(S(=O)(=O)N2CCN(C)c3ccncc32)cc1F` was 41%; that for `CN(Cc1cccc(C(N)=O)c1)Cc1nc2c(cnn2C)c(=O)[nH]1` was -29.7%.
In the case of `CC1(C(=O)N2CCN(c3cnccn3)CC2)CNCCO1` (stereo unspecified) it was 36.5%; in that of `CN(Cc1nccn1C)C1CCCN(Cc2noc(C3CC3)n2)C1` (stereo unspecified), -25.8%; in that of `Cc1cnc(C(=O)NCc2ccnc(N(C)C)c2)cn1`, 11.6%.
The value for `CN(C)Cc1ccccc1CN(C)c1ncnc2[nH]ccc12` was 52.2%; that for `c1cnn(CC2CN(CC3CCCCC3)CCO2)c1` (stereo unspecified) was -71.2%.
Regarding `COc1ccc(-c2n[nH]c(C)c2CC(=O)NCC2CCCO2)cc1` (stereo unspecified), the INHIBITION was 39.7%.
As to `O=C(NCCNc1ncccn1)C1CCN(C(=O)c2ccoc2)CC1`, the INHIBITION is recorded as -2.53%.
For the compound `Fc1cnc(N2C[C@H]3CN(Cc4cccc(F)c4)C[C@H]3C2)nc1`, the INHIBITION is given as 60%.
The value for `O=C(Nc1ccccc1F)C1=NN(c2ccccc2)C(=O)CN1` was -73.1%.
As for `OCCOc1ccc(NCc2cccc3cn[nH]c23)cn1`, the INHIBITION worked out at -1.45%.
In the case of `COc1cccc(S(=O)(=O)N2CCCCC2CCN2CCOCC2)c1` (stereo unspecified) it was 22.6%.
On to `Cc1noc(-c2cnc(NC3CC3)nc2-c2ccco2)c1C`, for which the INHIBITION came to 7.9%.
`CCN(CC)CCNC(=O)c1ccc(Cl)c(NS(C)(=O)=O)c1`: the INHIBITION is given as 18.6%.
In the case of `Cc1ccc(C2CN(c3nnc(C(F)F)s3)CCO2)c(C)c1` (stereo unspecified) it was 57.4%.
In the case of `CC(=O)Nc1ccc(CNC(=O)CNCc2sc(C)nc2C)cc1` it was 55.5%; in that of `COc1cccc2sc(OC3CN(C(=O)C4=COCCO4)C3)nc12`, 13.3%.

Values taken from ChEMBL document CHEMBL4513216, “Probing the Open Global Health Chemical Diversity Library for Multistage-Active Starting Points for Next-Generation Antimalarials” (ACS Infect Dis, 2020).
